Bioassay records as filed in PubChem.
Rev-erbA mod – Rev-erb alpha (human) modulation. P20393. Rev-erbα–FITC-DNA binding, fluorescence polarization, 90 min. activity, % at 10 µM. 370,000 tested, 0.79% active. AID 1259318;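 active = activity above about 14%, limit read from the data; passing the limit was not always enough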
V-ATPase pH – yeast V-ATPase proton transport regulation by pHLuorin | S. cerevisiae, pHLuorin cytosolic pH fluorescence | response, % at 10 µM | 350,000 tested, 0.37% active; in the data active = response mostly above about 7.3%, no sharp cut-off; inactive = mostly below about 5.4%; also: actives read high
PG9 Ab binder – small molecules binding HIV-1 gp120 antibody PG9. 360,000 tested, 0.43% active. inhibition, % at 6.7 µM. AID 624416. TR-FRET gp120-PG9 antibody binding; in the data active = inhibition above about 8.5%
GC-A act – GC-A (human) enzyme activation | HEK293 GC-A cells, cGMP TR-FRET, EC30 ANP; 0% at EC30 ANP, 100% saturating ANP | 370,000 tested, 0.14% active | P16066 | AID 1671463 | activation, % at 10 µM; in the data active = activation above about 40%
Target sequence (P16066 whole entry, looked up): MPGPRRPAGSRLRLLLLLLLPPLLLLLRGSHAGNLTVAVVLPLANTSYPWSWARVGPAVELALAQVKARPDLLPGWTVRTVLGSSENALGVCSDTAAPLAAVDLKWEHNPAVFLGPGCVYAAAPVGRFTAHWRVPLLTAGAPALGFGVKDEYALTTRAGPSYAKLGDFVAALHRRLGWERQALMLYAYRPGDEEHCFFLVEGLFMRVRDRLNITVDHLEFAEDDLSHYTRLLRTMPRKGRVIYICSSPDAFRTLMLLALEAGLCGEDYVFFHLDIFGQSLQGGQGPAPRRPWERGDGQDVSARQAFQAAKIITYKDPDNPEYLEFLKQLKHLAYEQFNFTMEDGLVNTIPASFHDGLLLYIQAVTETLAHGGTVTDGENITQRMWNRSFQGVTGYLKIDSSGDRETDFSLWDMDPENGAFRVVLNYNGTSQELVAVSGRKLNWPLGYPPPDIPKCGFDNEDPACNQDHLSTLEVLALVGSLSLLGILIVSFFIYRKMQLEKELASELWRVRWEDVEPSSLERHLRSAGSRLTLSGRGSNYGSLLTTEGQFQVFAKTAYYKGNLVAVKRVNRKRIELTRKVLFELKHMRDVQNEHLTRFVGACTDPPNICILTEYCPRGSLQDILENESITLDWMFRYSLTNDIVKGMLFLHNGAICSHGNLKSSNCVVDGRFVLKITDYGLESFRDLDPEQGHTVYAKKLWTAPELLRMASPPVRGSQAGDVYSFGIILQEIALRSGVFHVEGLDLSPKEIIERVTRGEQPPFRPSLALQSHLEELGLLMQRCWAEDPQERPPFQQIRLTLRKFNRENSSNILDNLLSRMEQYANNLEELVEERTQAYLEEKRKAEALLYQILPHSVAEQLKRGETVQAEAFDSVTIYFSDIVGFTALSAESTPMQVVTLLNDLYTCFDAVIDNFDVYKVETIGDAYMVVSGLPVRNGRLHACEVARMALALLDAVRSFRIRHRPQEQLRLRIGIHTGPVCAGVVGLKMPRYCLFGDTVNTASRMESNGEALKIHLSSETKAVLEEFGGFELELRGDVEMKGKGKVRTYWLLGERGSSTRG
NPR2 activator – GC-B (human) receptor activation. P20594. HEK293-GC-B cells, CNP EC30, cGMP TR-FRET; 0% at EC30 CNP, 100% saturating CNP. activation, % at 10 µM. 370,000 tested, 0.11% active. AID 1920062;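 active = activation at 10 µM reaching about 35% in either raw or pattern-adjusted values, limit read from the data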
PG9 binder conf – confirmation of small molecules binding HIV-1 gp120 antibody PG9 | shares compounds with PG9 Ab binder | TR-FRET PG9 antibody binding, biochemical | inhibition, % at 6.7 µM | 1,500 tested, 90% active | AID 651571; in the data active = inhibition above about 9%
PGV04 Ab binding – PGV04 control antibody binding, counter-screen. inhibition, % at 6.7 µM. AID 651604. 1,500 tested, 95% active. shares compounds with PG9 Ab binder. TR-FRET PGV04 antibody-gp120 binding, biochemical; in the data active = inhibition above about 9.5%
PG9 bind DR – PG9 antibody binding, dose response; shares compounds with PG9 Ab binder; TR-FRET PG9 antibody-gp120 binding inhibition; IC50, µM; 95 tested, under 10 active; AID 651848; in the data active = IC50 below about 10 µM
PGV04 DR counter – binds control antibody PGV04 in PG9 counter-screen; shares compounds with PG9 Ab binder; TR-FRET binding to control antibody PGV04; IC50, µM; 95 tested, 20% active; AID 651937
PG126 binding DR – binds control antibody PG126 in PG9 counter-screen. shares compounds with PG9 Ab binder. TR-FRET binding to antibody PG126, counterscreen. IC50, µM. 95 tested, 20% active. AID 651939
Hits are given with their value; 0 = inactive; - = no result given. Shown are actives, neighbours in structure and some others; about 1.6% of the full set was active somewhere. Rule as the data show it, unless noted: active = IC50 below about 9 µM; inactive = the rest.

SMILES	Rev-erbA mod	V-ATPase pH	PG9 Ab binder	GC-A act	NPR2 activator	PG9 binder conf	PGV04 Ab binding	others
CO[C@H]1O[C@H](CO)[C@H](O[C@@H]2OC(C(=O)O)[C@@H](O[C@H]3O[C@H](COS(=O)(=O)O)[C@H](O[C@@H]4OC(C(=O)O)[C@@H](O[C@H]5O[C@H](CO)[C@H](O[C@@H]6OC(C(=O)O)[C@@H](O[C@H]7O[C@H](COS(=O)(=O)O)[C@H](O[C@@H]8OC(C(=O)O)=C[C@H](O)C8OS(=O)(=O)O)[C@H](O)[C@H]7NC(C)=O)[C@H](O)[C@H]6O)[C@H](O)[C@H]5NC(C)=O)[C@H](O)[C@H]4O)[C@H](O)[C@H]3NC(C)=O)[C@H](O)[C@H]2O)[C@H](O)[C@H]1NC(C)=O (stereo partly specified)	0	-	-	-	-	-	-
COc1ccc(OC)c(NC(=O)c2ccc(NC(C)=O)cc2)c1	0	0	0	0	0	-	-
O=C(CSc1nnc2ccccn12)Nc1ccc2c(c1)OCO2	0	0	0	0	0	-	-
CCN1CCN(c2cc(-c3ccc(F)cc3)c3c(n2)CCCCCC3)CC1	0	-	-	-	-	-	-
Cc1c(NC(=O)c2ccc(N3CCCC3)c([N+](=O)[O-])c2)cccc1-c1nc2ccccc2s1	0	0	0	0	0	-	-
COc1ccccc1CNC(=O)N1CCN(Cc2nc3ccccc3c(=O)[nH]2)CC1	0	-	-	0	0	-	-
CCOc1ccc(NC(=O)c2ccc3c(SCC(=O)O)c4c(nc3c2)CCCC4)cc1	0	0	0	0	0	-	-
O=C(C1=C(O)C(=O)N(CCCN2CCOCC2)C1c1ccc(Cl)cc1)c1cc2ccccc2o1 (stereo unspecified)	0	-	20	0	0	24	30
COc1cc(C2C(C(=O)c3ccc(C)o3)=C(O)C(=O)N2CCN2CCOCC2)ccc1OCCC(C)C (stereo unspecified)	0	0	12	0	0	19	22
CC1CCN(CCCn2c(=S)[nH]c3c(sc4ccccc43)c2=O)CC1	0	0	15	0	0	9.7	9.4	PG9 bind DR=0;PGV04 DR counter=0;PG126 binding DR=0
CCn1c(=O)cc(OCC(=O)Nc2nc(C)cs2)c2ccccc21	0	0	13	0	0	30	49
N/C(=N\OC(=O)c1cc(Cl)ccc1Cl)c1ccncc1	0	-	0	0	0	-	-
Cc1cc(C(=O)O[C@@H]2CCC[C@]3(C(=O)N(Cc4ccccc4)c4ccccc43)[C@H]2NC(=O)CCc2ccccc2)no1	0	-	-	0	0	-	-
CN(C)S(=O)(=O)c1cccc(N=C2NN=C(c3ccccc3)CS2)c1	0	-	0	0	0	-	-
O=C(COc1ncnc2cc([N+](=O)[O-])ccc12)N(CCc1ccccc1)Cc1ccccc1	0	0	16	0	0	26	41
CC(=O)c1ccc(OCCCC(=O)Nc2nnc(C3CC3)s2)cc1	0	0	8.7	0	0	18	25
COc1ccc(C2CCCN2C(=O)Nc2ccccc2)cc1OC (stereo unspecified)	0	0	13	0	0	0	0
O=C(Nc1ccc(C(O)(C(F)(F)F)C(F)(F)F)cc1)c1ccc(F)cc1F	0	-	-	0	0	-	-
COc1cccc(NS(=O)(=O)c2ccc3[nH]cc(C(=O)NCCC(C)C)c(=O)c3c2)c1	0	0	0	0	0	-	-
O=C(CCc1nc2ccccc2c(=O)[nH]1)OCc1ccc(-c2ccccc2)cc1	0	0	9.3	0	0	17	24
COC(=O)[C@H](C(C)C)N(Cc1cn(Cc2ccc(C)cc2)nn1)S(=O)(=O)c1ccc(F)cc1Br	0	-	-	0	0	-	-
O=C(C1=C(O)C(=O)N(CCN2CCOCC2)C1c1ccc(Cl)cc1)c1cc2ccccc2o1 (stereo unspecified)	0	0	0	0	0	-	-
CCCCNS(=O)(=O)c1ccc2nc(-c3cccnc3)cc(C(=O)NCCCOC)c2c1	0	0	11	0	0	13	15
C[C@@H]1CCCN1c1cccc2c1S(=O)(=O)N1CC[C@H](C1)O2	0	-	-	0	0	-	-
S=c1nc[nH]c2c1[nH]c1ccccc12	0	0	79	0	0	48	29	PG9 bind DR=0;PGV04 DR counter=0;PG126 binding DR=0
SMILES	Rev-erbA mod	V-ATPase pH	PG9 Ab binder	GC-A act	NPR2 activator	PG9 binder conf	PGV04 Ab binding	others
Cc1cc2n(n1)C(c1c[nH]c3ccccc13)Nc1ccccc1-2 (stereo unspecified)	-	0	-	-	-	-	-
COc1cc(OC)cc(-c2c(Sc3ccccc3)c3cc(-c4ccc(OC)c(OC)c4)ccc3n2C)c1	0	-	19	0	0	34	19	PG9 bind DR=0;PGV04 DR counter=0;PG126 binding DR=0
COc1ccccc1CCNC(=O)c1cc(-c2ccccn2)nc2ccccc12	0	0	27	0	0	22	32
CCN1C(=O)c2cccc3c(NC(=O)c4ccc(S(=O)(=O)N5CCOCC5)cc4)ccc1c23	0	0	0	0	0	-	-
Cc1cc2n(n1)C(c1cn(-c3ccccc3)nc1C)Nc1c(C)cccc1-2 (stereo unspecified)	0	0	15	0	0	15	22
Cc1ccc(C(=O)C2=C(O)C(=O)N(CCCN3CCOCC3)C23C(=O)N(C)c2ccccc23)o1 (stereo unspecified)	0	0	9.1	0	0	19	23
COc1ccc(CCn2c(SCC(=O)Nc3cc(C)on3)nc3ccsc3c2=O)cc1OC	0	0	36	0	0	46	56
CC1=C(C(=O)N(C)C)CC(CC(=O)NC2CCCCC2)C(=O)N1Cc1ccccc1 (stereo unspecified)	0	0	0	0	0	-	-
COc1ccc(C(=O)Nc2ccc(Cl)cc2C(=O)NCc2ccco2)cc1	0	0	11	0	0	0	17
O=S(=O)(CC1NCc2cc(F)ccc21)NCCc1ccccc1 (stereo unspecified)	0	-	-	0	0	-	-
O=C(CSc1nnc2ccccn12)Nc1cccc(-c2nc3ccccc3s2)c1	0	0	8.9	0	0	13	25
COC(=O)[C@]12C[C@H](CC(=O)NCCc3ccccc3OC)C(=O)N(Cc3cccc4ccccc34)C1=C[C@H](C(C)(C)C)O[C@@H]2C	0	-	-	0	0	-	-
Cc1cccc(CCNC(=O)c2ccc(Sc3ccccc3Cl)c([N+](=O)[O-])c2)c1	0	-	-	0	0	-	-
Cc1ccccc1NC(=O)C1CCN(c2cc(-c3ccccc3)nc3ncnn23)CC1	0	0	8.8	0	0	17	27
COC(=O)[C@]12C[C@H](CC(=O)NCc3ccc(OC)c(OC)c3)C(=O)N(Cc3ccco3)C1=C[C@H](C(C)C)O[C@@H]2C1CC1	0	-	-	0	0	-	-
Cc1cccc(-c2cccc3c4c([nH]c23)[C@@H]2C[C@H](N(C)C(=O)Nc3ccccc3C)[C@H]([C@H](C)O)C(=O)N2CC4)c1	0	-	-	0	0	-	-
